Hits are enriched below; roughly 14% of the tested compounds scored in any of these assays.
HCMV antiviral: qHTS Assay for inhibitors of the human cytomegalovirus (HCMV). HFF cells, HCMV-luciferase reporter, 72 h; stronger effect = lower value. activity change, negative = inhibition, % at 57.5 µM. 410,000 compounds, 4.5% hits. AID 1259415, 2018; in the data active = activity change below about -60%; inconclusive = no clear call, values can overlap the other calls; inactive = above about -39%
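Two compound doses tested in HFFs infected with HCMV-luciferase, MOI 1 PFU/cell, 72 h at 37C. Lysate luminescence read with OneGlo; data normalized against buffer-only and 10uM Salinomycin inhibitor controls.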
Marburg entry inh: qHTS for inhibitors of binding or entry into cells for Marburg Virus | Potency, µM (top dose mostly 37.8 µM), inactives show top-dose activity change, negative = inhibition, hits mostly inhibitors | Marburg virus pseudotyped entry inhibition, cell reporter | AID 540276, 2011 | 300,000 compounds, 1.8% hits; calls by dose curve; tested in HEK293 cells; note: potency is the fitted concentration of half-maximal effect
Pf growth 96h: Primary qHTS for delayed death inhibitors of the malarial parasite plastid, 96 hour incubation | 320,000 compounds, 6.9% hits | AID 504834, 2011 | Potency, µM (doses to about 28.7 µM), inactives show at the highest dose activity change, negative = inhibition, most hits filed as inhibitors | P. falciparum luciferase reporter growth, 96 h; note: potency is the fitted concentration of half-maximal effect
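Plates of compound plus infected erythrocytes (2% hematocrit, 0.05% parasitemia final) incubate 96 hours, 37 C, 5% CO2. Detection reagent added; reduced luminescence from the parasites' luciferase reporter flags inhibition.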
HCV inh: qHTS Assay for Inhibitors of Hepatitis C Virus (HCV) | Huh7.5.1 HCVcc-Cre infection, luciferase reporter, 44 h | Potency, µM (series often up to 41.8 µM), for inactives: at the highest dose activity change, negative = inhibition, most hits filed as inhibitors | 340,000 compounds, 3.4% hits | AID 651820, 2012; note: potency is the fitted concentration of half-maximal effect
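Antiviral activity was scored by luciferase reporter output from cells infected with HCVcc-Cre (~0.5 moi) in presence of compound, 44 h infection period, cells seeded 1,000/well 4 h prior.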
Lassa entry inh: qHTS for Inhibitors of binding or entry into cells for Lassa Virus | Lassa virus pseudotype entry inhibition, cell reporter | Potency, µM (doses to about 37.9 µM), for inactives: at the top dose activity change, negative = inhibition, usual class: inhibitors | 300,000 compounds, 1.2% hits; calls by dose curve; tested in HEK293 cells; note: potency is the fitted concentration of half-maximal effect; nearly all actives have a fitted effect of over 50% in size
Pf growth 48h: Primary qHTS for delayed death inhibitors of the malarial parasite plastid, 48 hour incubation. 310,000 compounds, 5.9% hits. AID 504832, 2011. Potency, µM (highest dose often 28.7 µM), without a hit: top-dose activity change, negative = inhibition, hits mostly inhibitors. P. falciparum luciferase growth in erythrocytes, 48 h; note: potency is the fitted concentration of half-maximal effect
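Compounds are pin-transferred into medium, infected erythrocytes (2% hematocrit, 0.1% parasitemia final) are added, and plates sit one parasite generation at 37 C in 5% CO2. Detection reagent is then added and luminescence measured.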
Numbers without * were called inactive; ? = inconclusive; . = no result shown; [ ] = remark or other dose. Unless noted, calls come from the whole dose curve; as a rule, active = well fitted inhibition curve with a large enough effect; inconclusive = small, poorly fitted or top-dose-only effect, or another doubt; inactive = no such curve, though single readings can be large or run the other way. % is set by controls: 0 for no effect and ±100 for the full control effect.

SMILES	HCMV antiviral	Marburg entry inh	Pf growth 96h	HCV inh	Lassa entry inh	Pf growth 48h
CCN(CC)S(=O)(=O)c1cccc(C(=O)NC(Cc2c[nH]c3ccccc23)c2nnc3n2CCCCC3)c1 (stereo not drawn)	-3	0%	10µM*	10%	?	?
CCN1CCc2c(sc(NC(=O)c3ccc4ccccc4c3)c2C(N)=O)C1	-19	.	?	.	.	12µM*
CCOc1ccc(-c2nc(CSCC(=O)NCc3ccc(Cl)cc3)c(C)o2)cc1	-66*	.	.	.	-2%[46.1 µM]	.
CC1CCCN(C(=O)COC(=O)c2cc(Br)ccc2O)C1 (stereo not drawn)	-17	27%	.	-7%	6%	.
CCn1c(SCC(=O)c2cccs2)nnc1-c1cccs1	42	23%	113%	18%	?	28%
CCN(CC)C(=O)CN1C(=O)C2(OCC(C)(C)CO2)c2ccccc21	5	?	-31%	23%	13%	-21%
CC(NC(=O)C(Cc1ccccc1)N1C(=O)C2C3CCC(C3)C2C1=O)c1ccccc1 (stereo not drawn)	-61*	-1%	28%	1%	?	?
CCc1cc(OCCN(C)C)ccc1Cl	21	-6%[46.1 µM]	?	24%	.	9%
CC(C)(C)NC(=O)C(c1cccs1)N(C(=O)c1csnn1)c1cccc(F)c1 (stereo not drawn)	-23	.	9%	1%	.	-20%
COc1ccc(-c2[nH]ncc2CN(C)C(C)c2cccs2)c(F)c1 (stereo not drawn)	-34	?	12µM*	-11%	-29%	-21%
COc1ccc(OC2C(=O)N(c3ccc(C)c(C)c3)C2c2ccc(OC)c(OC)c2)cc1 (stereo not drawn)	?	?	?	?	?	9.3µM*
CCn1c(=O)c(C(=O)Nc2ncccc2O)c(O)c2ccccc21	54	?	?	-6%	25%	43%
CCCCN1C(=O)Cc2c1nc(N)c1c(N)nc(N(CCC)CCC)c(C#N)c21	-22	15%	4.1µM*	4µM*	-1%	4.7µM*
CN(C)c1ccc2cc(S(=O)(=O)O)cc(O)c2c1	-100*	11%[46.1 µM]	.	31%	-5%[46.1 µM]	.
NC(=O)c1ccc(NC(=O)COC(=O)c2ccccc2SCC(=O)N2CCCC2)cc1	-27	.	.	.	.	.
COc1cc(OC)c(NC(=O)CCS(=O)(=O)c2ccc3c(c2)oc(=O)n3C)cc1Cl	12	.	.	.	29%[46.1 µM]	.
COc1ccc(OC)c(CCNC(=O)c2c(C)oc3ncn(CC(C)C)c(=O)c23)c1	1	.	.	.	-17%[46.1 µM]	.
CC(=O)c1c(C)[nH]c(C(=O)CSc2nnc(-c3ccco3)o2)c1C	-5	11µM*	?	?	?	?
CCOc1ccccc1NC(=O)c1sc2nc3n(c(=O)c2c1C)CCCCC3	7	.	.	.	3%[46.1 µM]	.
COc1ccc(OCC(=O)NNC(=O)C(=O)Nc2ccccc2)cc1	-1	.	.	-17%	.	.
Cc1cc(C(=O)Nc2ccccc2C(=O)O)c(C)o1	17	1%[46.1 µM]	?	6%	1%	12%
CCOC(=O)N1CCN(C(=O)CCc2c(C)nc3c(c(C)nn3-c3ccc(C)c(C)c3)c2C)CC1	-25	?	.	?	?	13µM*
O=[N+]([O-])c1cccc(Cl)c1N1CCOCC1	6	5%	?	30%	11%	20%
CCCNC(=O)C1CCN(c2ccc(S(=O)(=O)N3CCOCC3)cc2Cl)CC1	38	0%	?	7%	-3%	13µM*
Cc1cccc(Cn2c(=O)n3nc(-c4ccccc4)nc3c3ccccc32)c1	-38	-28%[46.1 µM]	.	.	-25%[46.1 µM]	.
SMILES	HCMV antiviral	Marburg entry inh	Pf growth 96h	HCV inh	Lassa entry inh	Pf growth 48h
CCCCn1nc(NC(=O)CCC)c2cc3cc(OC)ccc3nc21	-24	2%	0%	-1%	13%	?
COc1cc2c(cc1OC)C(C(=O)Nc1ccccn1)C(c1cccnc1)N(C)C2=O (stereo not drawn)	-8	6%	1.7µM*	6%	8%	-17%
CCC(=O)NC(c1ccco1)c1cc(Cl)c2cccnc2c1O (stereo not drawn)	-97*	?	12%	6.3µM*	?	?
N#Cc1ccc(OCC(=O)n2cc(C(=O)c3cc(Cl)cc(Cl)c3O)cn2)cc1	.	.	16%	18%	.	-4%
CCN(CC)C(=O)c1sc2c(c1C)c(=O)n(CCc1ccccc1)c(=O)n2Cc1ccc(C)cc1	-20	.	.	.	-24%[46.1 µM]	.
COC(=O)c1ccccc1NC1=C/C(=N\S(=O)(=O)c2ccc(C(=O)O)cc2)c2ccccc2C1=O	.	?	13%	10µM*	?	1.5µM*
OCc1ccccc1-c1nc(NCC2CC2)nc2ccsc12	-31	.	.	.	.	.
Cc1cn2c(=O)cc(COC(=O)c3cccc(NC(=O)c4ccccc4C)c3)nc2s1	?	.	.	.	15%[46.1 µM]	.
Cc1ccc(N(CCC(=O)O)S(=O)(=O)c2ccc(C)cc2)cc1	-7	?	16%	2%	-11%	-14%
COc1ccc(CN(C(C)=O)c2cc(C)c([N+](=O)[O-])cc2OC)cc1OC	-31	.	.	.	.	.
CCN1CCN(c2ccc(Cl)cc2NC(=O)c2ccc(-n3nc(C)cc3C)cc2)CC1	1	.	?	?	.	4.1µM*
CC(C)Cn1c(N)c(C(=O)NCCN2CCOCC2)c2nc3ccccc3nc21	?	?	18%	14%	?	3.7µM*
COc1cc(NC(=O)CN2C(=O)COc3ccc(S(=O)(=O)N4CCCCC4)cc32)cc(OC)c1	-12	-11%[46.1 µM]	10µM*	17%	-9%[46.1 µM]	?

Screens as filed in PubChem BioAssay.
